# Assay results published in paper PMC5540273 (PLoS ONE, 2017).
# Where “and” joins values, the source holds several entries; their conditions need not be identical. Equal values may be shown once. Read-outs that look alike come from different tables or passages of the source.
# How the values were obtained:
# CDK2 = settings: concentration: 1 μM, replicates: in singlicate; n = 1
# CDK3 = settings: concentration: 1 μM, replicates: in singlicate, n = 1
# CDK4-cyclinD1 = settings: concentration: 1 μM, replicates: in singlicate; n = 1
# CDK4-cyclinD3 = settings: concentration: 1 μM, replicates: in singlicate; n = 1
# CDK4 = settings: concentration: 1 μM, replicates: in singlicate, n = 1
# CDK5 = settings: concentration: 1 μM, replicates: in singlicate; n = 1
# CDK7 = settings: concentration: 1 μM, replicates: in singlicate, n = 1
# CDK8 = settings: concentration: 1 μM, replicates: in singlicate, n = 1
# CDK9 = settings: concentration: 1 μM, replicates: in singlicate; n = 1
# CDKL1 = settings: concentration: 1 μM, replicates: in singlicate, n = 1
# CDKL2 = settings: concentration: 1 μM, replicates: in singlicate, n = 1
# CDKL3 = settings: concentration: 1 μM, replicates: in singlicate, n = 1
# CDKL5 = settings: concentration: 1 μM, replicates: in singlicate, n = 1
# CHEK1 = settings: concentration: 1 μM, replicates: in singlicate, n = 1
# CHEK2 = settings: concentration: 1 μM, replicates: in singlicate; n = 1
# CIT = settings: concentration: 1 μM, replicates: in singlicate, n = 1
# CLK1 = settings: concentration: 1 μM, replicates: in singlicate, n = 1
# CLK2 = settings: concentration: 1 μM, replicates: in singlicate, n = 1
# CLK3 = settings: concentration: 1 μM, replicates: in singlicate, n = 1
# CLK4 = settings: concentration: 1 μM, replicates: in singlicate, n = 1
# 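Further: KINOMEscan kinase panel screen.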
compound,measurement,setting,value
NC(=O)c1sc(-n2cnc3ccccc32)cc1OCc1ccccc1F [GSK1024306],%Inh,CDK2,0%
same,%Inh,CDK3,0%
same,%Inh,CDK4-cyclinD1,0%
same,%Inh,CDK4-cyclinD3,0%
same,%Inh,CDK4,33%
same,%Inh,CDK5,0%
same,%Inh,CDK7,0%
same,%Inh,CDK8,37%
same,%Inh,CDK9,0%
same,%Inh,CDKL1,10%
same,%Inh,CDKL2,22%
same,%Inh,CDKL3,0%
same,%Inh,CDKL5,0%
same,%Inh,CHEK1,0%
same,%Inh,CHEK2,0%
same,%Inh,CIT,39%
same,%Inh,CLK1,37%
same,%Inh,CLK2,0%
same,%Inh,CLK3,0%
same,%Inh,CLK4,42%
COc1ccc(NC(=O)Nc2ccc(C)c(-c3ccc(C(=O)Nc4ccncc4)cc3)c2)cc1 [GSK1398475],%Inh,CDK2,0%
same,%Inh,CDK3,0%
same,%Inh,CDK4-cyclinD1,0%
same,%Inh,CDK4-cyclinD3,9%
same,%Inh,CDK4,7%
same,%Inh,CDK5,0%
same,%Inh,CDK7,0%
same,%Inh,CDK8,40%
same,%Inh,CDK9,0%
same,%Inh,CDKL1,1%
same,%Inh,CDKL2,30%
same,%Inh,CDKL3,0%
same,%Inh,CDKL5,0%
same,%Inh,CHEK1,11%
same,%Inh,CHEK2,0%
same,%Inh,CIT,69%
same,%Inh,CLK1,28%
same,%Inh,CLK2,0%
same,%Inh,CLK3,4%
same,%Inh,CLK4,5%
Cc1cccc(-c2nc(Nc3ccc4[nH]nnc4c3)c3ccccc3n2)n1 [GW867587],%Inh,CDK2,0%
same,%Inh,CDK3,15%
same,%Inh,CDK4-cyclinD1,0%
same,%Inh,CDK4-cyclinD3,0%
same,%Inh,CDK4,0%
same,%Inh,CDK5,0%
same,%Inh,CDK7,0%
same,%Inh,CDK8,30%
same,%Inh,CDK9,0%
same,%Inh,CDKL1,0%
same,%Inh,CDKL2,25%
same,%Inh,CDKL3,0%
same,%Inh,CDKL5,0%
same,%Inh,CHEK1,0%
same,%Inh,CHEK2,0%
same,%Inh,CIT,15%
same,%Inh,CLK1,0%
same,%Inh,CLK2,0%
same,%Inh,CLK3,0%
same,%Inh,CLK4,0%
CCCc1ccc(S(=O)(=O)NC2CCN(c3ccnc(Nc4ccc(OC)cc4)n3)C2)cc1 (centres unmarked) [GSK1379737],%Inh,CDK2,0%
same,%Inh,CDK3,16%
same,%Inh,CDK4-cyclinD1,25%
same,%Inh,CDK4-cyclinD3,0%
same,%Inh,CDK4,37%
same,%Inh,CDK5,0%
same,%Inh,CDK7,0%
same,%Inh,CDK8,50%
same,%Inh,CDK9,0%
same,%Inh,CDKL1,6%
same,%Inh,CDKL2,19%
same,%Inh,CDKL3,0%
same,%Inh,CDKL5,0%
same,%Inh,CHEK1,0%
same,%Inh,CHEK2,15%
same,%Inh,CIT,32%
same,%Inh,CLK1,23%
same,%Inh,CLK2,0%
same,%Inh,CLK3,0%
same,%Inh,CLK4,6%
O=C(c1ccc(-c2cc(-c3c[nH]nc3-c3ccccn3)ccn2)cc1)N1CCCC1 [GW792479],%Inh,CDK2,19%
same,%Inh,CDK3,72%
same,%Inh,CDK4-cyclinD1,22%
same,%Inh,CDK4-cyclinD3,0%
same,%Inh,CDK4,0%
same,%Inh,CDK5,38%
same,%Inh,CDK7,0%
same,%Inh,CDK8,63%
same,%Inh,CDK9,2%
same,%Inh,CDKL1,57%
same,%Inh,CDKL2,24%
same,%Inh,CDKL3,3%
same,%Inh,CDKL5,0%
same,%Inh,CHEK1,0%
same,%Inh,CHEK2,0%
same,%Inh,CIT,18%
same,%Inh,CLK1,0%
same,%Inh,CLK2,8%
same,%Inh,CLK3,0%
same,%Inh,CLK4,0%
Cc1cc(N2CCC(NS(=O)(=O)c3ccc(F)cc3)CC2)nc(Nc2cccc(C#N)c2)n1.O=C(O)C(F)(F)F [GSK1653537],%Inh,CDK2,4%
same,%Inh,CDK3,0%
same,%Inh,CDK4-cyclinD1,0%
same,%Inh,CDK4-cyclinD3,0%
same,%Inh,CDK4,5%
same,%Inh,CDK5,0%
same,%Inh,CDK7,0%
same,%Inh,CDK8,10%
same,%Inh,CDK9,0%
same,%Inh,CDKL1,0%
same,%Inh,CDKL2,24%
same,%Inh,CDKL3,0%
same,%Inh,CDKL5,0%
same,%Inh,CHEK1,4%
same,%Inh,CHEK2,0%
same,%Inh,CIT,0%
same,%Inh,CLK1,14%
same,%Inh,CLK2,0%
same,%Inh,CLK3,0%
same,%Inh,CLK4,25%
Fc1ccc(Nc2nccc(-c3c(-c4ccc(Cl)cc4)nn4ncccc34)n2)cc1F [GW829058],%Inh,CDK2,13%
same,%Inh,CDK3,18%
same,%Inh,CDK4-cyclinD1,62%
same,%Inh,CDK4-cyclinD3,12%
same,%Inh,CDK4,19%
same,%Inh,CDK5,34%
same,%Inh,CDK7,42%
same,%Inh,CDK8,0%
same,%Inh,CDK9,12%
same,%Inh,CDKL1,17%
same,%Inh,CDKL2,22%
same,%Inh,CDKL3,21%
same,%Inh,CDKL5,23%
same,%Inh,CHEK1,12%
same,%Inh,CHEK2,1%
same,%Inh,CIT,0%
same,%Inh,CLK1,0%
same,%Inh,CLK2,10%
same,%Inh,CLK3,10%
same,%Inh,CLK4,5%
Fc1cccc(COc2ccc(Nc3ncnc4cc[nH]c34)cc2Cl)c1,%Inh,CDK2,11%
same,%Inh,CDK3,6%
same,%Inh,CDK4-cyclinD1,6%
same,%Inh,CDK4-cyclinD3,10%
same,%Inh,CDK4,0%
same,%Inh,CDK5,21%
same,%Inh,CDK7,17%
same,%Inh,CDK8,8%
same,%Inh,CDK9,11%
same,%Inh,CDKL1,2%
same,%Inh,CDKL2,14%
same,%Inh,CDKL3,11%
same,%Inh,CDKL5,15%
same,%Inh,CHEK1,10%
same,%Inh,CHEK2,13%
same,%Inh,CIT,19%
same,%Inh,CLK1,7%
same,%Inh,CLK2,16%
same,%Inh,CLK3,10%
same,%Inh,CLK4,0%
COc1ccc(-c2nc3n(c2-c2ccncc2)CCC3)cc1 [SKF-104493],%Inh,CDK2,0%
same,%Inh,CDK3; 1 µM,0% and 4%
same,%Inh,CDK4-cyclinD1,0%
same,%Inh,CDK4-cyclinD3,0%
same,%Inh,CDK4; 1 µM,44% and 0%
same,%Inh,CDK5,0%
same,%Inh,CDK7; 1 µM,15% and 6%
same,%Inh,CDK8; 1 µM,5% and 9%
same,%Inh,CDK9,0%
same,%Inh,CDKL1; 1 µM,11% and 6%
same,%Inh,CDKL2; 1 µM,0% and 1%
same,%Inh,CDKL3; 1 µM,1% and 0%
same,%Inh,CDKL5; 1 µM,2% and 0%
same,%Inh,CHEK1; 1 µM,0% and 13%
same,%Inh,CHEK2,0%
same,%Inh,CIT; 1 µM,16% and 15%
same,%Inh,CLK1; 1 µM,16% and 11%
same,%Inh,CLK2; 1 µM,0% and 6%
same,%Inh,CLK3; 1 µM,5% and 1%
same,%Inh,CLK4; 1 µM,10% and 0%
CCn1c(-c2ccncc2)nc2cnccc21 [SB-735216],%Inh,CDK2,5%
same,%Inh,CDK3,1%
same,%Inh,CDK4-cyclinD1,0%
same,%Inh,CDK4-cyclinD3,0%
same,%Inh,CDK4,45%
same,%Inh,CDK5,0%
same,%Inh,CDK7,6%
same,%Inh,CDK8,0%
same,%Inh,CDK9,0%
same,%Inh,CDKL1,12%
same,%Inh,CDKL2,0%
same,%Inh,CDKL3,25%
same,%Inh,CDKL5,4%
same,%Inh,CHEK1,0%
same,%Inh,CHEK2,0%
same,%Inh,CIT,0%
same,%Inh,CLK1,16%
same,%Inh,CLK2,0%
same,%Inh,CLK3,0%
same,%Inh,CLK4,16%
